Assay outcomes deposited in PubChem by several laboratories.
PAX8 inh HTS = PAX8 transcriptional activity inhibition; RMG-I TPO-luciferase reporter, SteadyGlo, 24 h; inhibition, % at 12.6 µM; hit rate 1.2% among 360,000;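 active means mean replicate inhibition at least 60% with every replicate also reaching 60%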;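 further: luciferase light reporting Pax8 driven TPO promoter activity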
HIF-2a block = inhibitors of HIF-2a; 786-0 RCC cells HIF-2a reporter, luciferase luminescence, overnight; inhibition, % at 18.8 µM; hit rate 0.72% among 360,000; AID 624352;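 active means inhibition of the luminescence signal of 40% or more relative to plate controls, in a single-dose primary screen at 18.75 µM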
EWS-Fli inh = inhibitors of EWS/Fli oncoprotein transcriptional activity. A673 NR0B1-luciferase reporter, viability-normalised. inhibition, % at 12.6 µM. hit rate 0.67% among 350,000. AID 651661;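 active means mean inhibition of at least 50% after viability correction, with every replicate also passing that limit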;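 further: firefly luciferase signal divided by Alamar Blue viability fluorescence both relative to DMSO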
KKLEB cytotox = CF airway cell cytotoxicity counter-screen; KKLEB CF airway cells viability, ATPlite luminescence, overnight; hits give low values; cells stimulated with P. aeruginosa culture filtrate; activity change (cytotoxicity), % at 5 µM; hit rate 0.36% among 360,000; AID 602141;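 active means corrected activity change at or below -50% at 5 µM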
CF NFkB inh = blocks PAF-induced NF-kB reporter in cystic fibrosis cells; KKLEB NF-kB-GFP reporter, GFP fluorescence overnight; inhibition, % at 5 µM; hit rate 0.86% among 360,000;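 active means at least 50% inhibition at 5 µM, scaled per plate between neutral and stimulator controls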;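 further: PAF is a Pseudomonas aeruginosa culture filtrate used as stimulus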
Mdm2-MdmX confirm = confirmation of inhibitors of human Mdm2/MdmX interaction, set 2. AID 504601. SaOS-2 split-luciferase Mdm2/MdmX complementation, luminescence. shares compounds with HIF-2a block. hit rate 99% among 740. inhibition, % at 8 µM;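 active means mean inhibition of the luminescence signal across two replicates at or above 26 percent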
Target sequence (O15151 whole entry, looked up): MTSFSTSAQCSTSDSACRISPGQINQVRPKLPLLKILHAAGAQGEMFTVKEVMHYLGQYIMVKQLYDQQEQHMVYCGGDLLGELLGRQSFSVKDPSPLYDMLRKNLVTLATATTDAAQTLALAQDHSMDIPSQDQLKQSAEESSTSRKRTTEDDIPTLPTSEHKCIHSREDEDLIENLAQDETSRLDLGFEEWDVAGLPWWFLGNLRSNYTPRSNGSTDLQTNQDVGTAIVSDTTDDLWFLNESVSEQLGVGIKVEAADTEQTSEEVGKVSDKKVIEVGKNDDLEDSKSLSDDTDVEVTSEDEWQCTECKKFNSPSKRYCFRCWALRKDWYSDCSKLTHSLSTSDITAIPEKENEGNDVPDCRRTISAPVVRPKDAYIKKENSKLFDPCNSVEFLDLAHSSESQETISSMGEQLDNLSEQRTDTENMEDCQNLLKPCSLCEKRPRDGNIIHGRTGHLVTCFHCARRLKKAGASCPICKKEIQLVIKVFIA
Target sequence (Q00987 whole entry, looked up): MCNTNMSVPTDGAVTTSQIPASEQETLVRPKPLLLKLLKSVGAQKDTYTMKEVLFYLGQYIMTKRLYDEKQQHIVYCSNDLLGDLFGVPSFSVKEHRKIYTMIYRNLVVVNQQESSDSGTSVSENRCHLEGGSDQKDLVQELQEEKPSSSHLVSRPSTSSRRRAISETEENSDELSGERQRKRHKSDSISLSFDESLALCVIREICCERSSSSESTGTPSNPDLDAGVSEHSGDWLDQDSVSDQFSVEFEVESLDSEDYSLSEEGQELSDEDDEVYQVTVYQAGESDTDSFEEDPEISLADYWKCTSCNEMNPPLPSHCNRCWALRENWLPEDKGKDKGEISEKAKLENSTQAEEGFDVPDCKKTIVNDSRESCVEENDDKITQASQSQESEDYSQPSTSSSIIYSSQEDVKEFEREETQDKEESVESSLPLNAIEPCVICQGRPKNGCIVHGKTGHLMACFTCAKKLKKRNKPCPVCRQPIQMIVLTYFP
HIF-2a conf = HIF-2a inhibition, single concentration confirmation | shares compounds with HIF-2a block | 786-0 RCC cells, HIF-2a luciferase reporter luminescence, overnight | hit rate 56% among 1,800 | AID 651580 | inhibition, % at 18.8 µM;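 active means mean inhibition across four replicates of at least 40 percent at the single tested concentration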
HIF-1a counter = HIF-1a inhibition counter-screen for HIF-2a hits | shares compounds with HIF-2a block | MiaPaCa-2 HIF-1a luciferase reporter, desferoxamine, overnight | inhibition, % at 18.8 µM | hit rate 72% among 1,800 | AID 651589;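 active means mean inhibition of the reporter signal across four replicates at the single tested dose of 50% or more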
DNA binder FP = binds DNA displacing acridine orange; hit rate 2% among 640; AC35, µM (doses to about 68 µM); salmon sperm DNA acridine orange fluorescence polarization; shares compounds with EWS-Fli inh;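 active means fitted curve reaches a 35% signal fall AC35 below twice the sample's top valid tested dose, actives reach about 48 µM in these data; inactive means the rest, including activity in the rising direction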;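 further: lower polarization ratio signals compound binding to DNA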
A number is an active result; i = inactive; nt = no result given. Shown are actives, neighbours in structure and some others; about 2.1% of the full set was active somewhere.

SMILES	PAX8 inh HTS	HIF-2a block	EWS-Fli inh	KKLEB cytotox	CF NFkB inh	HIF-2a conf	HIF-1a counter	DNA binder FP	others
CCCNC(=O)N1[C@H](C#N)[C@H](c2ccc(-c3ccc(C(=O)N(C)C)cc3)cc2)[C@@H]1CO	i	nt	i	nt	nt	nt	nt	nt
C=C(C(=O)c1ccccc1)C(C(=C)C(=O)c1ccccc1)c1ccc(OC)cc1	117	61	78	i	i	59	103	i	Mdm2-MdmX confirm=103
Cc1ccc(SCc2cc(=O)[nH]c(Nc3nc(C)c4ccc(C)cc4n3)n2)cc1	i	i	i	i	i	nt	nt	nt
COCC(=O)N1CC2(CN(Cc3cccnc3)C2)c2c(n(C)c3cc(OC)ccc23)[C@H]1CO	nt	nt	i	nt	nt	nt	nt	nt
O=C1CCC2S/C(=C/Nc3ccc(C(F)(F)F)cc3)C(=O)N12 (stereo not given)	72	97	86	i	i	98	105	i
C[C@@H]1CN([C@H](C)CO)C(=O)c2cccc(NS(=O)(=O)c3cccs3)c2O[C@H]1CN(C)C(=O)Nc1ccc(C(F)(F)F)cc1	nt	nt	i	nt	nt	nt	nt	nt
Cc1ccc(-c2cnc3c(c2)C(=O)N([C@@H](C)CO)C[C@H](C)[C@H](CN(C)C(=O)c2cccc(F)c2)O3)cc1	i	nt	i	nt	nt	nt	nt	nt
Cc1c(CC(=O)NCCCC(=O)O)c(=O)oc2cc3c(cc12)CCC(C)(C)O3	i	61	66	i	i	81	86	i
COc1ccc2c3c(n(C)c2c1)[C@@H](CO)N(Cc1nccs1)CC31CCN(C(C)=O)CC1	nt	nt	i	nt	nt	nt	nt	nt
COc1ccc(NC(=O)c2cccc([N+](=O)[O-])c2)cc1	i	i	i	i	i	nt	nt	nt
CCc1ccccc1NC(=O)C(CC)Sc1nc2cc3c(cc2c(=O)n1Cc1ccco1)OCO3 (stereo not given)	nt	i	nt	i	i	nt	nt	nt
Cc1ccc2c(CSc3nc4ccccc4c(=O)n3CCCO)cc(=O)oc2c1C	nt	i	nt	i	i	nt	nt	nt
C=CS(=O)(=O)c1sc(Cl)c(N2CCOCC2)c1[N+](=O)[O-]	i	66	i	i	i	75	i	nt
Cc1ccc(C(=O)CN2C(=O)c3ccccc3S2(=O)=O)cc1	71	87	77	i	i	87	82	i
O=C(Nc1ccc2c(c1)[C@@H]1C[C@H](CC(=O)N3CCCCC3)O[C@@H](CO)[C@@H]1O2)C1CCOCC1	i	nt	i	nt	nt	nt	nt	nt
CC(=O)c1ccc(NC(=O)c2noc3c2CCC3)cc1	i	49	60	i	i	72	61	i
O=C1C=CC(=O)N1c1cccc(-c2ccccc2)c1	i	76	i	i	i	68	i	nt
COc1ccc(/C=C2\SC(=S)N(CCCC(=O)Nc3ccc(O)cc3)C2=O)cc1	i	45	61	i	i	nt	nt	i	Mdm2-MdmX confirm=103
CCOC(=O)C1CCCCN1C(=O)CCc1c(C)nc2cc(-c3ccccc3)nn2c1C (stereo not given)	i	75	51	i	i	85	74	i
C=C1C(=O)[C@@]23[C@H](O)C[C@@H]4C(C)(C)CC[C@H](O)[C@@]4(C)[C@@H]2CC[C@@H]1[C@H]3O	112	91	60	i	95	94	107	i
C[C@@H]1CN([C@@H](C)CO)C(=O)c2cc(NC(=O)Nc3ccc(C(F)(F)F)cc3)ccc2O[C@@H](C)CCCCO[C@@H]1CN(C)S(=O)(=O)c1cccs1	i	nt	i	nt	nt	nt	nt	nt
COc1cc(OC)cc(-c2cc3nc(C)c(CCC(=O)O)c(C)n3n2)c1	i	82	77	i	i	90	86	44µM
CN1CCN(C(c2ccccn2)c2cc(Cl)c3cccnc3c2O)CC1 (stereo not given)	i	i	i	i	i	nt	nt	nt
Cc1cc(C(=O)CN2C(=O)c3ccccc3S2(=O)=O)c(C)n1C(C)C	71	76	73	i	i	86	82	i
Oc1[nH]c2ccc(Br)cc2c1N=NC(=S)N1CCOCC1	91	68	57	i	i	nt	nt	i	Mdm2-MdmX confirm=99
SMILES	PAX8 inh HTS	HIF-2a block	EWS-Fli inh	KKLEB cytotox	CF NFkB inh	HIF-2a conf	HIF-1a counter	DNA binder FP	others
O=C(O)c1cc(N/N=C/c2ccc3c(c2)OCCO3)ccc1Cl	i	62	i	i	i	80	i	nt
C[C@@H]1CN([C@@H](C)CO)C(=O)c2ccccc2-c2ccccc2CO[C@H]1CN(C)C(=O)Nc1cccc(F)c1	nt	nt	i	nt	nt	nt	nt	nt
Cn1cnc([N+](=O)[O-])c1Oc1cccc2ccccc12	i	i	nt	i	i	nt	nt	nt
O=C(COC(=O)c1ccc[nH]c1=O)Nc1ccc(N2CCCCC2)cc1	i	91	75	i	i	95	74	i
C/C(=N\NC(=O)c1n[nH]c2c1CCC2)c1cccs1	102	72	82	i	i	83	i	i
C[C@@H]1CN([C@H](C)CO)C(=O)c2cccc(NC(=O)Nc3ccc4c(c3)OCO4)c2O[C@H]1CN(C)Cc1ccccc1	i	nt	i	nt	nt	nt	nt	nt
CC1CC(C)C(=NNC(N)=O)C(C(O)CC2CCC(=O)NC2=O)C1 (stereo not given)	i	49	i	i	54	i	i	nt
CN(C)C(=O)c1cccc(-c2ccc([C@@H]3[C@@H](CO)N4CCCCN(C(=O)C5CCCC5)C[C@H]34)cc2)c1	i	nt	i	nt	nt	nt	nt	nt
CN1C(=O)c2cc(NC(=O)Nc3ccccc3F)ccc2OC[C@@H]2O[C@H](CC(=O)O)CC[C@H]21	i	nt	i	nt	nt	nt	nt	nt
COC(=O)COc1ccc(-c2nccc(-c3ccccn3)n2)cc1	i	71	54	i	i	91	64	i
C[C@H](NC(=O)c1nc[nH]c1C(=O)N1CCN(C(=O)OC(C)(C)C)CC1)C(=O)OC(C)(C)C	i	i	i	i	i	nt	nt	nt
O=C(CCCN1C(=O)S/C(=C\c2ccccc2)C1=O)NNC(=O)c1ccccc1O	i	91	74	i	i	90	97	i
C(=Cc1cnc2ccccc2n1)c1ccc2c(c1)OCO2	97	59	88	-65	i	92	99	i
CCc1ccc(/C=C2\SC(=S)N(CCCC(=O)Nc3ccccn3)C2=O)cc1	nt	96	nt	i	i	nt	nt	nt	Mdm2-MdmX confirm=95
O=C(N/N=C/c1cccs1)c1n[nH]c2c1CCCC2	65	47	52	i	i	65	57	i
CC1=NOC(=O)/C1=C/c1ccc(-c2ccc(Cl)cc2)o1	nt	i	nt	i	i	nt	nt	nt
CCC1CCC2(CC1)NC(CO)(CO)CO2 (stereo not given)	nt	i	nt	i	i	nt	nt	nt
C[C@H](CO)N1C[C@H](C)[C@H](CN(C)C(=O)Nc2cccc3ccccc23)OCc2cn(nn2)CCCC1=O	i	nt	i	nt	nt	nt	nt	nt
Cc1ccc(NC(=O)CCN2CCCCC2)cc1	i	61	66	i	i	55	73	i
CCn1c(C)cc(C(=O)CN2C(=O)c3ccccc3S2(=O)=O)c1C	i	73	78	i	i	88	77	i
Nc1ccc(-c2cc3ccccc3oc2=O)cc1	i	88	79	i	i	98	84	i
O=C(Cc1cn(Cc2cccc(Cl)c2)c2ccccc12)N1CCCCCC1	i	i	i	i	i	nt	nt	nt
